Measurements: the supplement of paper PMC11417369
In all, about 25,000 sequences were measured (“ln(normalized median fluorescence intensity)”: median about 9.7, highest 2% from about 11 on). Only a selection was taken, and the highest values are over-represented in it overall.

Tested on: PfAP2-HC AP2 domain (GST-tagged)
Assay: gcPBM binding intensity (ln(normalized median fluorescence intensity)); higher = stronger DNA binding
Procedure, shortened: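 For binding intensity, the highest Masliner-normalised natural-log median intensity across replicate spots of either probe orientation was taken. Protein bound to the array was stained with Alexa488 anti-GST antibody and scanned at 488 nm. The protein, GST-tagged P. falciparum DNA-binding domains from E. coli at about 25 μg on average, had been applied for 1 h to an Agilent 4 × 180k array of primer-extended double-stranded 36-bp intergenic genomic probes and negative controls.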

| Sequence | gcPBM binding intensity (ln) |
| --- | --- |
| ATAAAAAAGAAACAAACACACATACATACAAACAAA [CACACA_site4256] | 10.3 |
| ATACAACAGATATATACACACATATAACAATAATAA [CACACA_site7560] | 10 |
| TTTATTTATTAATACACACACACACCCCCACAAAAT [CACACA_site240] | 11.4 |
| CAAAATAATATATATACACACACACCGATATATATA [CACACA_site8082] | 10.8 |
| TATATTATTTATAGTAGTACATAAAATATAAATATT [XGTACX_site4417] | 9.48 |
| AAAAAAAATACATACACACACACACGCACATATATA [CACACA_site7645] | 11.7 |
| GCTTTTGTCATGTGCACACACGTATATATTATATAT [CACACA_site6146] | 10.9 |
| AACAAATACGGACACACACACACACTAGAAAAAAAA [CACACA_site4442] | 11 |
| TATAATTTAAAATACACACACATATATATAATATAT [CACACA_site2000] | 10.1 |
| CACGCACGCACATACACACACATACACATATAAATA [CACACA_site6907] | 10.1 |
| ACTTGACACCAACACACACACATATATAAAAAAAAA [CACACA_site756] | 11 |
| TAAAAACCAAAGAAAAGTACAAATTTAAATGAGAAA [XGTACX_site7450] | 9.83 |
| ATTTTTTTGTTATTGTTGAAAAGATGGTTCTTTTTT [CACACA_negctrl_site1346] | 9.52 |
| AAAATACAGAAACACACACACACACCCATATATATA [CACACA_site3559] | 10.7 |
| TATATATAAAAAACATGTACACAAATTTACATACAT [XGTACX_site4777] | 9.79 |
| TATATTTAAGTACATAAATAAGCCCATTTACATACA [CACACA_negctrl_site1224] | 9.37 |
| TATACAGATAAATACACACACATATATATATATATA [CACACA_site4178] | 9.86 |
| TTATTAAGTAAATCACATTTAATTTTTTTTTTTTTT [CACACA_negctrl_site1280] | 9.27 |
| AGAAAAGAGAAATGGGCACACACACCCATATTATAT [CACACA_site8433] | 10.1 |
| AAATATATTTCACGCACACACACCCCAAATAAATTT [CACACA_site3820] | 11.2 |
| TTTTATCATATTTATTGTACACATAATATACATATC [XGTACX_site1145] | 9.99 |
| ATATAAGAAATAAAGAAAAATGTGTTTTTTTTTTTT [XGTACX_negctrl_site396] | 9.6 |
| AATACATGCTTATTTTAACACACAAATGGTAGTAAT [CACACA_site8154] | 9.83 |

| Sequence | gcPBM binding intensity (ln) |
| --- | --- |
| AAATAAGAACATAGAATGCACTTTTTTTTTTTTTCC | 9.51 |
| TATGTGAATATAATCACACACAATACGGAAACCCAC [CACACA_site2725] | 9.99 |
| AATACACGCAGACACACACACACACGCACATATATA [CACACA_site6447] | 10.8 |
| AAAGCACGCAAGAATACACACAAATATTATAAAAAA [CACACA_site6206] | 10.1 |
| GGATATAACAGACACACACACACATATAAATATATT [CACACA_site7866] | 10.6 |
| TTTGTAAGTCTTTGTTGTACTCAATAGAATGAAGAA [XGTACX_site8930] | 9.45 |
| TTATCATTTTAATGGTGTACTCAATAAAAACTTTAA [XGTACX_site4595] | 9.13 |
| AAAAAAAAAAAAAACACACACACACGCATACACATA [CACACA_site7364] | 10.7 |
| ATATATATATATATTTATTCATATATTTTTTGTCTT [TGCATGCA_negctrl_site58] | 9.52 |
| AAAAAAAAAAAACACACACACACACCGACAAAATAT [CACACA_site8411] | 10.8 |
| AAAAAACACGCGCACACACACACACGCGCCCACATA [CACACA_site7106] | 11.1 |
| TTTTCTAAATATTATAGTACTCTTAATAATATTAAC [XGTACX_site4222] | 9.34 |
| TATTTTTTTCTTACTACACACATATATATGCTTTCC [CACACA_site4058] | 10 |
| CATACATACAGACACACACACATATAAATACATACA [CACACA_site6533] | 10.3 |
| CACCCATAAATATACACACGCACAACACAAAATAAA [CACACA_site2903] | 10.7 |
| TATTGTTGTTCATGTACACACTATAATAAAAGCAAT [CACACA_site6148] | 9.62 |
| TTTGGCTAGTTAGGCCGTACATGTAAATAATATATA [XGTACX_site1138] | 9.47 |
| ATGTATGGAAATTTTACACACAAGAGTAGTTTAAAA [CACACA_site1710] | 9.9 |
| CATACATACAAACACACACACACACCGATATATATA [CACACA_site8952] | 10.7 |
| TATACAGATGGACACACACACATAAATAAATATATA [CACACA_site4863] | 10.4 |
| TAAAGGCAAACAAACACACACACATATATACATATA [CACACA_site2123] | 11.1 |
| GAATTTCAACAAAGTAGTACATTTTATAGTAATTGG [XGTACX_site2319] | 9.48 |
| TATTTAATGTGATACTTATATTATTTTATGATTAAA [GTGCAC_negctrl_site25] | 9.49 |
